Entries with a potency or affinity are not part of this list. Unmarked numbers belong to inactive results.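 How the source made its calls: active means a fitted half-maximal concentration no higher than twice the top valid tested dose, with signal falling as cells die; inconclusive means flat curve between -70% and -30%, or poor fit; inactive means the rest, including signal rising instead of falling.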
test: HeLa cell cytotoxicity, dose response, cytotoxicity control, ATP luminescence, cherry-pick samples (AID 687004); conditions: HeLa viability, ATP luminescence (CellTiter-Glo), 48 h; series mostly up to 26 µM; activity change, negative = cytotoxicity: at the top concentration;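 further: 0% = neutral control median and -100% = staurosporine 10 µM control median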

| SMILES | activity change, negative = cytotoxicity |
| --- | --- |
| COc1cccc(S(=O)(=O)Nc2ccc3c(c2)OC[C@@H](C)NC[C@H](C)[C@@H](OC)CN(C)C3=O)c1 | -0.599% |
| O=S1(=O)CCC(N=Cc2cc(Br)ccc2O)C1 (stereo not drawn) | 0.537% |
| CC(C)(C)SCCNC(=O)CN(c1ccccc1)S(=O)(=O)c1ccccc1 | 13.7% |
| Cc1noc(C)c1S(=O)(=O)Nc1ccc2c(c1)C(=O)N([C@@H](C)CO)C[C@@H](C)[C@H](CN(C)Cc1ccc3c(c1)OCO3)OCCCC[C@H](C)O2 | -13.9% |
| C[C@H](CO)N1C[C@H](C)[C@H](CN(C)Cc2ccccc2F)Oc2cc(C3=CCCC3)ccc2S1(=O)=O | 18.2% [at 12 µM] |
| CCC(C)c1ccc(NC(=S)N2CCN(c3ccccn3)CC2)cc1 (stereo not drawn) | 4.64% |
| C[C@H]1CN([C@@H](C)CO)C(=O)Cc2cc(NS(=O)(=O)c3cn(C)cn3)ccc2O[C@@H]1CN(C)Cc1ccc(Oc2ccccc2)cc1 | 20.1% |
| Cc1cccc(C)c1NC(=O)C1(NC(=O)C2CCC(=O)N2)CCCCC1 (stereo not drawn) | 11.5% |
| C[C@H]1CN([C@@H](C)CO)C(=O)c2cc(-c3ccccc3)cnc2O[C@@H]1CN(C)C(=O)c1ccccn1 | 7.47% |
| CCOC(=O)NCc1ccc2[nH]c(C)cc2c1 | -7.05% |
| Cc1ccccc1NC(=O)C(NC1CCCCC1)C(C)C (stereo not drawn) | 5.4% |
| CC(NC(=O)COc1ccccc1Cl)c1ccccc1 (stereo not drawn) | 9.7% |
| O=C(CSc1ncnc2c1cnn2-c1ccc(F)cc1)NCC1CCCO1 (stereo not drawn) | 9.09% |
| Cc1noc(C)c1NC(=O)N(C)C[C@H]1OCCCC[C@@H](C)Oc2ccc(NC(=O)NC(C)C)cc2C(=O)N([C@H](C)CO)C[C@H]1C | 0.412% |
| O=C(c1cccs1)N1CCN(c2nc3ccccc3s2)CC1 | 9.71% |
| COc1ccc(N(C)C(=O)c2cn(CC(C)C)c(=O)c3cc(OC)c(OC)cc23)c(OC)c1 | 12.6% |
| CCNC(=O)CN(c1ccc(C)cc1)S(=O)(=O)c1ccc(SC)cc1 | -0.741% |
| O=C(c1cccnc1)N1C[C@H]2[C@@H](c3ccccc31)[C@@H](CO)N2C(=O)Nc1ccc(F)cc1 | -6.02% |
| COC(=O)C1=C(C)N(Cc2ccc(Cl)cc2)C(=S)NC1c1cccc(OC)c1 (stereo not drawn) | -2.09% |

| SMILES | activity change, negative = cytotoxicity |
| --- | --- |
| Cc1ccc(C(=O)n2nnc3ccccc32)cc1[N+](=O)[O-] | 0.569% |
| C[C@@H]1CCCCO[C@H](CN(C)Cc2ccccc2)[C@H](C)CN([C@@H](C)CO)C(=O)c2cc(NS(=O)(=O)c3cccs3)ccc2O1 | 6.29% |
| O=C(C[C@@H]1CC[C@H](NC(=O)Cc2ccccn2)[C@@H](CO)O1)NCCc1ccccc1 | 17.4% |
| Cc1ccc(NC(=O)C(=O)NCCCN2CCCC2=O)c(C)c1 | 9.87% |
| CO[C@@H]1CN(C)C(=O)c2ccc(NS(=O)(=O)c3ccc(Oc4ccccc4)cc3)cc2OC[C@H](C)NC[C@H]1C | 1.65% |
| O=C(c1ccco1)N1N=C(c2cccs2)CC1c1ccco1 (stereo not drawn) | 21.6% |
| Fc1ccc(CNC(=S)NCc2cccc(Cl)c2)cc1 | 1.46% |
| C[C@H](CO)N1C[C@H](C)[C@H](CN(C)Cc2ccc(Cl)c(Cl)c2)Oc2c(NC(=O)Nc3ccccc3)cccc2C1=O | 14.1% |
| CCCN1C(=O)C(O)(C2CC(=O)CC(C)(C)O2)c2ccccc21 (stereo not drawn) | -2.04% |
| Cc1cc(C)cc(OCC(=O)NC(C)c2ccccc2)c1 (stereo not drawn) | 15.3% |
| Cc1ccc(C2CC(c3cccs3)=NN2C(=O)c2ccc(Br)o2)cc1 (stereo not drawn) | 7.58% |
| Cc1ccccc1N(CC(=O)NCCSC1CCCCC1)S(=O)(=O)c1ccccc1 | 1.89% |
| Cc1ccc(OCC(=O)NC(C)c2ccccc2)cc1 (stereo not drawn) | 9.89% |
| COc1ccc(N2CCN(C(=O)CSc3ncnc4c3cnn4-c3ccccc3C)CC2)cc1 | 0.165% |
| CC(C)NC(=O)Nc1ccc2c(c1)C(=O)N([C@@H](C)CO)C[C@@H](C)[C@@H](CN(C)C(=O)NC1CCCCC1)OCCCC[C@H](C)O2 | 11.5% [at 23.5 µM] |
| COCCN1C(=O)CCC1(C)C(=O)Nc1c(C)cccc1C (stereo not drawn) | 13.7% |
| C[C@@H]1CN([C@H](C)CO)C(=O)c2cccc(NC(=O)c3ccncc3)c2O[C@H]1CN(C)C(=O)Nc1ccc(C(F)(F)F)cc1 | 7.95% [at 23.5 µM] |
| CC=Cc1ccc2n(c1=O)C[C@@H]1[C@@H](CO)[C@H](C(=O)NCc3ccc4c(c3)OCO4)[C@H]2N1C(=O)C1CC1 (mixture of isomers) | 5.18% |
| Cc1ccc(C2CCN(C(=S)NC3CCCCC3)C2)cc1 (stereo not drawn) | 10.8% |

— PubChem BioAssay
